Measurements published in the supplement of paper PMC6555819.

Columns and labels:
Assay in all cases: PBM binding z-score (relative to random genomic background probes); higher = stronger binding; sequences stand for … in GC…GCGATTGACAGCGTAGAATGAAGG
[1] = system: FXR:RXRa (NR concentration 270 nM, RXRa partner concentration 90 nM)
Procedure, shortened: (§1)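 Scanned fluorescence from custom Agilent 4×180K protein-binding microarrays was regression-normalized. Binding z-scores use random background probes as reference. Ligand-free nuclear receptor dimers were incubated on the arrays for 1 h and detected with antibodies against each partner (one per run).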

[2] = system: LXRa:RXRa (NR concentration 270 nM, RXRa partner concentration 90 nM)
Procedure, shortened: as §1

[3] = system: LXRa homodimer (NR concentration 270 nM)
Procedure, shortened: as §1

[4] = system: LXRb:RXRa (NR concentration 270 nM, RXRa partner concentration 90 nM)
Procedure, shortened: as §1

[5] = system: LXRb homodimer (NR concentration 270 nM)
Procedure, shortened: as §1

[6] = system: PPARa:RXRa (NR concentration 270 nM, RXRa partner concentration 90 nM)
Procedure, shortened: as §1

[7] = system: PPARg:RXRa (NR concentration 180 nM, RXRa partner concentration 90 nM)
Procedure, shortened: as §1

[8] = system: PPARg:RXRa 270nM:90nM, anti-RXR (NR concentration 270 nM, RXRa partner concentration 90 nM)
Procedure, shortened: as §1

[9] = system: PPARg:RXRa 30nM:10nM, anti-RXR (NR concentration 30 nM, RXRa partner concentration 10 nM)
Procedure, shortened: as §1

[10] = system: PPARg:RXRa 90nM:30nM, anti-RXR (NR concentration 90 nM, RXRa partner concentration 30 nM)
Procedure, shortened: as §1

[11] = system: PPARg:RXRa DBDmut IVT, anti-RXR (DBD mutation: RXRa K156A/R161A, NR concentration 270 nM, RXRa partner concentration 90 nM)
Procedure, shortened: as §1

[12] = system: PPARg:RXRa IVT, anti-PPARg (NR concentration 270 nM, RXRa partner concentration 90 nM)
Procedure, shortened: as §1

[13] = system: PPARg DBDmut:RXRa IVT, anti-PPARg (DBD mutation: PPARg1 K132A/R137A, NR concentration 270 nM, RXRa partner concentration 90 nM)
Procedure, shortened: as §1

[14] = system: PPARg DBDmut IVT, anti-PPARg (DBD mutation: PPARg1 K132A/R137A, NR concentration 270 nM)
Procedure, shortened: as §1

[15] = system: PPARg homodimer (NR concentration 180 nM)
Procedure, shortened: as §1

[16] = system: PXR:RXRa (NR concentration 270 nM, RXRa partner concentration 90 nM)
Procedure, shortened: as §1

[17] = system: PXR homodimer (NR concentration 270 nM)
Procedure, shortened: as §1

[18] = system: RARa:RXR (NR concentration 270 nM, RXRa partner concentration 90 nM)
Procedure, shortened: as §1

[19] = system: RARa homodimer (NR concentration 270 nM)
Procedure, shortened: as §1

[20] = system: RARb:RXRa (NR concentration 270 nM, RXRa partner concentration 90 nM)
Procedure, shortened: as §1

Sequence | PBM binding z-score [1] | PBM binding z-score [2] | PBM binding z-score [3] | PBM binding z-score [4] | PBM binding z-score [5] | PBM binding z-score [6] | PBM binding z-score [7] | PBM binding z-score [8] | PBM binding z-score [9] | PBM binding z-score [10] | PBM binding z-score [11] | PBM binding z-score [12] | PBM binding z-score [13] | PBM binding z-score [14] | PBM binding z-score [15] | PBM binding z-score [16] | PBM binding z-score [17] | PBM binding z-score [18] | PBM binding z-score [19] | PBM binding z-score [20]
ATCTCTTGGTAAAAGTTCAGTGAATCCCGAGGAT | 0.493 | 1.23 | 1.42 | 0.868 | 1.09 | 1.58 | 1.87 | 4.15 | 1.88 | 3.88 | -0.122 | 0.894 | 0.627 | 0.652 | 1.46 | 1.83 | 1.58 | 1.1 | 1.12 | 2.37
AGAATGAGGTTATTAAGATCAGGTAATTGCGGTC | 1.7 | 1.73 | 0.77 | 1.33 | 0.187 | 2.49 | 1.38 | 1.96 | 0.716 | 1.09 | 3.34 | 2.83 | 0.665 | 0.745 | 1.17 | 1.48 | 0.904 | 1.51 | 0.41 | 1.37
TCGAGTAGGTTACCAATGGGGCATTCACCTTTCT | 0.403 | 1.81 | -0.322 | 1.57 | -0.26 | 1.55 | 0.512 | 1.43 | 1.26 | 1.47 | 3.38 | 2.75 | 0.0374 | 0.508 | 0.0872 | 0.579 | -0.637 | 1.1 | -0.777 | 1.13
AGCCAAAGTTCAGGACGAGGTAACGTAAAGCACG | 4.33 | 3.71 | 1.39 | 1.94 | 0.134 | 3.22 | 3.24 | 3.54 | 0.828 | 2.74 | -0.0528 | 1.03 | -0.637 | -0.0617 | 1.29 | 2.65 | 0.942 | 2.64 | 0.246 | 4.33
CCTGCTAGGTCAATGGTCGGCTAAAGCAGCTCGC | 2.91 | 2.29 | 0.0582 | 1.14 | -0.355 | 2.95 | 3.48 | 4.34 | 1.27 | 3.38 | 4.15 | 4 | -0.289 | -0.553 | 1.3 | 0.918 | -0.868 | 1.47 | 0.0604 | 3.73
GGAACGAGGGCAAAGTAGATAGCATCTGTCGACG | 0.832 | 0.557 | -0.498 | 0.289 | -0.467 | 1.98 | 2.48 | 2.96 | 0.802 | 2.23 | 4.05 | 3.19 | -0.596 | -0.605 | 0.234 | 0.482 | 0.16 | 0.38 | -0.526 | 2.15
GCAGACAGGTGAAACGCAGGTAACTCAAGGTGGC | -0.175 | 0.4 | -0.42 | -0.165 | -1.28 | 0.892 | 0.604 | -0.0904 | -0.0664 | -0.118 | 1.07 | 0.401 | -0.233 | -0.299 | -0.279 | -0.0534 | -0.612 | 0.593 | -0.358 | 0.608
CATACAGGGTCAGCTAGGCCCGAGTAGGGACGGC | 4.65 | 3 | -0.329 | 1.95 | 0.134 | 4.15 | 2.95 | 2.99 | 0.725 | 1.72 | 0.974 | 2.05 | 0.221 | 0.342 | 1.66 | 2.1 | -0.596 | 3.11 | 0.256 | 4.08
GATACAGGGTAAGCTAGAGGCCAGAGTATGGAAA | -0.252 | -0.448 | -0.407 | -0.76 | -1.15 | -0.293 | 0.319 | -0.0379 | -0.0812 | -0.0554 | 0.227 | 0.424 | -0.118 | -0.173 | -0.435 | -0.38 | -0.17 | -0.0414 | -0.543 | 0.634
ACTATTAGTTGACTTAGTGCAACCGATACGACGC | -0.217 | -0.0103 | -0.0872 | -0.107 | 0.478 | -0.0535 | 0.743 | 0.105 | 0.433 | 0.153 | 0.167 | 0.382 | 0.85 | 0.707 | 0.732 | 0.283 | 0.128 | 0.123 | 0.689 | 0.309
TTTACAGGGTCAAAGGCCAGAGTACGAATGTCGA | 6.76 | 5.85 | 2.22 | 4.87 | 1.18 | 6.03 | 8.6 | 7.65 | 6.04 | 7.79 | 3.26 | 5.18 | 1.93 | 1.36 | 1.8 | 4.41 | 0.247 | 6 | 1.16 | 4.52
CCTAGTTCGTCAAGGTCACACACGCTATAGGTAC | 4.55 | 3.92 | 2.75 | 4.06 | 1.33 | 4.36 | 2.52 | 3.46 | 0.804 | 2.23 | 1.21 | 2.33 | 1 | 1.24 | 4.18 | 5.38 | 10.4 | 4.97 | 2.49 | 4.37
CAAACTAGGTCACAGACGTCAAAGTCCGTGCGTA | 4.25 | 3.06 | 0.272 | 2.08 | 0.253 | 5.37 | 8.86 | 7.39 | 5.35 | 7.4 | 8.58 | 8.8 | 3 | 2.09 | 2.24 | 1.72 | 0.0509 | 2.65 | 0.354 | 4.08
TCTATTAGTTGATTACGGCAACCGAAACAGCGGA | 0.899 | 0.638 | 0.651 | 0.546 | 0.998 | 0.921 | 0.134 | 1.95 | 3.63 | 3.1 | 2.26 | 0.246 | 1.27 | 1.25 | 1.11 | 0.471 | 0.751 | 0.595 | 1.59 | 0.331
